Source: PubChem BioAssay AID441 (NMMLSC, 2006)
The whole screen tested about 24,000 compounds, of which about 70 (0.3%) were called active. Shown is part of a subset that was picked to be rich in actives. A number with no mark means an inactive call. No stated cut-off is given here; in the data, active means inhibition above about 30%; inconclusive means no clear call, values can overlap the other calls; inactive means below that.

target: N-formyl peptide receptor 2 (Homo sapiens) (UniProt P25090); test: human FPRL1 ligands by binding competition, primary screen, cell-based, FPR counter-screen, flow cytometry (AID 441); settings: FPRL1-expressing cells, fluorescent ligand binding inhibition, stronger effect = higher value, concentration not given here;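 further: 0% = buffer alone and 100% = receptor blocker peptide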
Sequence (P25090 whole entry, looked up): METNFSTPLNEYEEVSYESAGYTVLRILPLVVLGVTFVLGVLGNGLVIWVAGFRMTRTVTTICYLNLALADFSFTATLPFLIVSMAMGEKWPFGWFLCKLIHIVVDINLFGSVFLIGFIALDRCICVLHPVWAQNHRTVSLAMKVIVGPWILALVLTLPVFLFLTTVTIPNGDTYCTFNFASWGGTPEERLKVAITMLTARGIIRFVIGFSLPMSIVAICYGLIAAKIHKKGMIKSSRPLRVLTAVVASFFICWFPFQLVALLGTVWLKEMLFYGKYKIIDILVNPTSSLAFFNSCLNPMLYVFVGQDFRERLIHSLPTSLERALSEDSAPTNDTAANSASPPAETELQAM

Structure (SMILES)	inhibition
CC1C=CCC2C(=O)N(c3cccc(C(=O)N4CCCCCC4)c3)C(=O)C12 (centres undefined)	-6.5%
CC1=C(C(=O)Nc2ccccc2)C(c2cccs2)C(C#N)=C(SCC#N)N1 (centres undefined)	-2.4%
O=C1CCc2cc(S(=O)(=O)N3CCC(C(=O)NCc4ccccc4Cl)CC3)ccc2N1	-0.3%
Cc1ccc(-n2nc3cc(Cl)c(NC(=O)c4ccco4)cc3n2)cc1	-4.7%
Cc1ccccc1-n1nnc2c(=O)oc3ccccc3c21	-2.1%
CCOc1ccc(C2C(C(=O)NC)=C(C)Nc3nc4ccccc4n32)cc1OC (centres undefined)	-2.9%
CCOC(=O)c1cn(CC(=O)Nc2ccc(C(C)C)cc2)nn1	1.8%
CCOC(=O)C1C(=O)C=C(c2ccc(OC)cc2)CC1c1ccco1 (centres undefined)	-6.4%
CCOC(=O)c1nnn(-c2nonc2OC)c1-c1ccccc1	5.9%
COc1cccc(-c2nc3n(n2)C(c2ccccc2Cl)C(C(N)=O)=C(C)N3)c1 (centres undefined)	-2.8%
COc1ccc(/C(O)=C2\C(=O)C(=O)N(Cc3ccco3)C2c2ccc(OC)cc2OC)cc1 (centres undefined)	26.8%
Cc1cccc(N2CCN(C(=O)c3cc4c(=O)[nH]c5ccccc5c4n3C)CC2)c1C	-5%
O=C(Nc1cccc(OCC(=O)N2CCOCC2)c1)C1CCCCC1	-0.9%
CC1Cc2nc(SCC(=O)Nc3ccccc3F)n(C)c(=O)c2S1 (centres undefined)	-4.6%
CCn1cc(C(=O)NC2CCCCCC2)c(=O)c2cc(S(=O)(=O)N3CCCCC3)ccc21	-5.2%
O=C(CCN1C(=O)c2ccccc2C1=O)NCCN1CCOCC1	3.1%
O=C(NCc1ccco1)C1CCCN(S(=O)(=O)c2cnc[nH]2)C1 (centres undefined)	0.2%
COC(=O)[C@H](C(C)C)n1c(C)c(C(C)=O)c(C(C)=O)c1C	31.1% (active)
CN(Cc1ccccc1)C(=O)CCNC(=O)Cn1cnc2ccccc2c1=O	-4.8%
CCOc1ccc(OCC)c(NC(=O)CN(C)S(=O)(=O)c2cccc3nsnc23)c1	-4.8%
Cc1c(C(=O)Nc2ccccc2Cl)oc2ccc(S(=O)(=O)N3CCC4(CC3)OCCO4)cc12	-12.5%
Cn1c(=O)c2[nH]c(NCC3CCCO3)nc2n(-c2ccccc2)c1=O (centres undefined)	-0.4%
Cc1ccc(NC(=O)CN(C)S(=O)(=O)c2cnc[nH]2)cc1C	-2.5%
CCCNC(=O)C1CC(=O)N(c2ccc(OCC(=O)Nc3cccc(C)c3C)cc2)C1 (centres undefined)	-4.6%

Structure (SMILES)	inhibition
Cc1nc2ccccc2c2oc(C(=O)NCC3CCCO3)cc12 (centres undefined)	3.5%
Cc1c2cnn(-c3ccccc3)c(=O)c2c(C)n1CCCC(=O)N1CCN(C)CC1	0%
COc1ccc(OC)c(NC(=O)CC(Cc2ccccc2OC)C(=O)O)c1 (centres undefined)	9.6%
Cc1ccc2cc3cc(C(=O)N4CCCCCC4)oc3nc2c1	3.2%
CCOC(=O)C1CCN(C(=O)C2CCN(S(=O)(=O)c3c(C)noc3C)CC2)CC1	10.6%
O=C(NCc1cccs1)c1ccc2c(c1)ncn2C1CCCC1	2.8%
O=C(Nc1ccccc1)N(Cc1cccnc1)Cc1ccco1	3.6%
CCCS(=O)(=O)Nc1c(C(=O)O)[nH]c2ccccc12	2.1%
CCN1C(=O)/C(=C2/Sc3ccccc3N2CCCS(=O)(=O)O)SC1=S	5.6%
CCOC(=O)N1CCC(Nc2c(NCCN3CCN(c4cccc(Cl)c4)CC3)c(=O)c2=O)CC1	8%
CC(C)C[C@H](NC(=O)Nc1cccc(C(F)(F)F)c1)C(=O)O	2.8%
COc1ccc(CC(=O)Nc2ccc(-c3nnc(-c4ccc(C)cc4)o3)cc2)cc1	51.1% (active)
Cc1cc(N2C(=O)C(=O)/C(=C(/O)c3ccc(Cl)cc3)C2c2cccc(Br)c2)no1 (centres undefined)	-2.5%
O=C1NC(c2ccncc2)Nc2sc3c(c21)CCCC3 (centres undefined)	0.8%
CCOC(=O)c1ccn(-c2nc(-c3ccco3)cc(C(F)(F)F)n2)n1	2.5%
CCCCOC(=O)Nc1nccs1	-2.9%
Cc1cccc(NC(=O)CN2CCCN(S(=O)(=O)c3ccc(Br)s3)CC2)c1	6.3%
Cc1ccc(-c2nc(CS(=O)CC(=O)NC3CCCC3)c(C)o2)cc1 (centres undefined)	1.4%
COc1ccc(C2/C(=C(/O)c3ccccc3)C(=O)C(=O)N2c2ncccn2)cc1OC (centres undefined)	-2.7%
Cc1cc(C)c2c(n1)nn1c(N3CCOCC3)cc(C)nc21	-1.1%
COc1cc(C2C(C(=O)Nc3ccc(F)cc3)=C(C)Nc3nc(CCCO)nn32)cc(OC)c1OC (centres undefined)	-2.7%
Clc1ccc(Cc2nn3c(-c4ccncc4)nnc3s2)cc1	54.5% (active)
COC(=O)c1ccc(CN(c2ccccc2OC)S(=O)(=O)c2cccs2)o1	-4.4%
CCOC(=O)c1oc2c(CN3CCN(C)CC3)c(O)ccc2c(=O)c1-c1ccc(Br)cc1	-3%

Structure (SMILES)	inhibition
Cc1cc(=O)n2nc(N3CCCC(C(=O)NCCC4=CCCCC4)C3)sc2n1 (centres undefined)	3%
N#CCCN1CCN(S(=O)(=O)c2ccc(S(=O)(=O)N3CCCC3)cc2)CC1	1.9%
Clc1ccc(Cn2ncc3c(NCc4cccnc4)ncnc32)cc1	-5.1%
CCn1c(SCC(=O)Nc2ccccc2F)nc2c(c1=O)SC(C)C2 (centres undefined)	4.3%
O=C(c1ccccc1)c1cccn1CC(=O)N1CCN(c2ccc(F)cc2)CC1	14.7%
CCOC(=O)c1cc2cc(-c3c(C(=O)OCC)oc4cc(O)cc(O)c4c3=O)ccc2o1	1.4%
Cc1ccccc1CSc1nnc(Cn2c(=O)sc3ccccc32)n1C	5.5%
CC(C)Nc1nc(N(c2ccccc2)c2ccccc2)nc(-n2ccnc2)n1	-7.8%
CCn1ncc(Br)c1C(=O)Nc1cc(C)ccc1F	-0.1%
CCOC(=O)n1c(SCC(=O)N(CC)CC)nc2ccccc21	-1.8%
C/C(N)=C(\C#N)C(=O)NCCc1ccccn1	-4.6%
CC1CN(C(=O)c2ccc3c(c2)OCO3)OC(c2ccccc2)O1 (centres undefined)	5.6%
Cc1nc2ncnn2c(C)c1CCC(=O)N1CCN(C(=O)c2ccco2)CC1	-3.3%
O=C(NCc1ccco1)c1cccn2c(=O)c3cc(Br)ccc3nc12	-9.9%
CCOC(=O)c1oc2ccccc2c1NC(=O)c1cccs1	-9.1%
CCOC(=O)CNC(=O)CN1C(=O)CCSc2ccccc21	-6.4%
O=C(CCN1C(=O)c2ccncc2C1=O)Nc1ccc2c(c1)OCCO2	9.6%
COc1ccc(NS(=O)(=O)c2ccc(NC(C)=O)cc2)cc1OC	6%
Cc1cc(C)c(C#N)c(SCc2[nH]nc3c2C(c2ccccc2)C(C#N)=C(N)O3)n1 (centres undefined)	-9.6%
COc1ccc(CC(NC(C)=O)C(=O)NC2CCN(C(=O)Nc3ccc(C#N)cc3)CC2)cc1OC (centres undefined)	17.9%
Cc1cc(C)cc(N(CC(=O)NCC2CCCO2)S(=O)(=O)c2c(C)noc2C)c1 (centres undefined)	3.6%
c1ccc(Cc2nn3c(Cn4cnc5ccccc54)nnc3s2)cc1	4.2%
Cc1ccc(S(=O)(=O)n2nc(OC(=O)C(C)(C)C)cc2N)cc1	-2.2%
C/C(=N\O)C1(C)N(O)C(C)(C)C(c2ccc(Br)cc2)=[N+]1[O-] (centres undefined)	1.1%

Structure (SMILES)	inhibition
CCCSc1nc2c(c(=O)[nH]c(=O)n2C)n1CCc1ccccc1	0.6%
CN1C(=O)c2ccccc2C(C(=O)NCCCN2CCCC2)C1c1c[nH]c2ccccc12 (centres undefined)	-4.5%
CCOC(=O)C1CCN(C(=O)Cc2c(C(=O)O)[nH]c3ccccc23)CC1	0.3%
O=C(CN1C(=O)CCS(=O)(=O)c2ccccc21)NCc1ccc(F)cc1	1.5%
O=C(C1=C(O)C(=O)N(Cc2ccccc2)C1c1cccnc1)c1ccco1 (centres undefined)	1.3%
CCOC(=O)C1CCCN(Cc2nc(N)nc(Nc3ccc(C)cc3)n2)C1 (centres undefined)	-0.4%
CCOC(=O)c1ccc(-n2c(C)nc3c(cnn3-c3ccccc3C)c2=O)cc1	-6%
O=C(Cn1nc(Cc2cccnc2)c2ccccc2c1=O)NCC1COc2ccccc2O1 (centres undefined)	-7.3%
CCOC(=O)c1ccc2[nH]c(C)c(CN3CCN(C)CC3)c(=O)c2c1	-3.9%
O=C(O)C1CCCCC1C(=O)Nc1ccc(Cl)cc1 (centres undefined)	-0.4%
CCOC(=O)c1[nH]c2c(c1C)C(=O)CC(c1ccc(N(C)C)cc1)C2 (centres undefined)	-0.6%
COC(=O)c1cn(C)c2ccc(S(=O)(=O)N3CC(C)CC(C)C3)cc2c1=O (centres undefined)	8.5%
CCN1CCN(c2ncnc3c2oc2nc(C)c4c(c23)CC(C)(C)OC4)CC1	1.2%
CCN(CCCNC(=O)C1CCN(S(=O)(=O)c2cnc[nH]2)CC1)c1ccccc1	-1.3%
Cc1cccc(N2C(=O)SC(N(CC(=O)O)c3cccc(C)c3)C2=O)c1 (centres undefined)	0.6%
CC(=O)N(CC1CCCO1)C1(C(=O)NC2CCCC2)CCCCC1 (centres undefined)	4%
COc1ccc(C(=O)Nc2nncs2)c(OC)c1	0%
c1cc(-c2nn[nH]n2)ccc1CN1CCCCC1	-4.3%
COc1ccc(N2C(=O)CCC(C(=O)N(C)C3CCCCC3)C2c2ccc(OC)c(OC)c2)cc1 (centres undefined)	-4.6%
CC1(C)CC(O)C(CCC(O)c2ccccc2)C(C)(C)N1 (centres undefined)	6.7%
O=C(CC(NCCN1CCOCC1)C(=O)O)Nc1cccc(Cl)c1 (centres undefined)	4.9%
CCOc1ccc(OCC)c(NC(=O)C2CCN(S(=O)(=O)c3c(C)noc3C)CC2)c1	30.8% (active)
